The list is not random: actives were taken first. Their share in the collection is about 0.93%.
GLP1R cytotox: qHTS of GLP-1 Receptor Inverse Agonists: Cytotox Screen; HEK293 cAMP-luciferase reporter cells, luminescence, 24 h; Potency, µM (top dose mostly 38.3 µM), for the others: at the top dose activity change, negative = inhibition, usual class: inhibitors; actives 0.13% (n = 410,000); AID 624418, 2012;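 note: loss of luciferase light is scored as toxicity; potency is the fitted concentration of half-maximal effect; % is set by controls: 0 for no effect and ±100 for the full control effect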
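Luminescence readout: signal drop marks cytotoxicity. Plated cells grew 12 h at 37 °C, 5% CO2, received 23 nL compound for 24 h, then got luciferase reagent, read after 12 min at RT.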
TRPML1 agonist: qHTS for Agonists of the Human Mucolipin Transient Receptor Potential 1 (TRPML1). activation, % (concentration not given with the values). actives 0.12% (n = 410,000). TRPML1-expressing cells, Ca2+ dye fluorescence, FDSS. Mucolipin-1 (Homo sapiens), Q9GZU1; in the data active = activation above about 50%; inconclusive = mostly about 30% to 49%; note: 0% is about no effect
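Tet-induced TRPML1-DL cells, 1,500 per well, cultured overnight, were loaded with a no-wash Ca2+ dye for 45–90 min. Calcium fluorescence was recorded on the FDSS for 110 s after compound addition, before the EC80 agonist (4 uM 54-4) was added.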
TRHR enhancer: qHTS for Small Molecule Agonists and Allosteric Enhancers of Human TRH Receptor: Primary Screen for Enhancers; Thyrotropin-releasing hormone receptor (Homo sapiens), P34981; TRHR cells, fluo-8 calcium fluorescence, EC20 TRH enhancement; enhancement, % at 2 µM; actives 0.66% (n = 360,000); AID 493056, 2011; in the data active = enhancement above about 30%; note: 0% is about no effect
Target sequence (P34981 whole entry, looked up): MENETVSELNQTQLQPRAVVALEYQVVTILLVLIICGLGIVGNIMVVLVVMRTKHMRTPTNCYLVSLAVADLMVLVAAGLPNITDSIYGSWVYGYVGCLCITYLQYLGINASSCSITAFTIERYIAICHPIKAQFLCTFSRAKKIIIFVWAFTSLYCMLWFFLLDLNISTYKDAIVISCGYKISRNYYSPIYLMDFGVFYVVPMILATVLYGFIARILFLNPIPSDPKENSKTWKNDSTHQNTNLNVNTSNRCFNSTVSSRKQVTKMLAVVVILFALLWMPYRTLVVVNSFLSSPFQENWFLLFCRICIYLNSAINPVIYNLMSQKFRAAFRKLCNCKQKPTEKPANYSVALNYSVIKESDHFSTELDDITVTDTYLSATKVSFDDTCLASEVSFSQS
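Enhancer read-out: after compound pinning and an initial kinetic agonist-mode read, an EC20 of TRH (10 nM final) was injected and fluo-8 calcium signal (Ex 480/Em 530) followed at 1 s/cycle for 100 cycles in TRHR-expressing cells.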
PTHR1 agonist: qHTS for PTHR1 Agonists: Primary Screen. Parathyroid hormone/parathyroid hormone-related peptide receptor (Homo sapiens), Q03431. HEK293 GP2 PTHR1 cells, GloSensor cAMP luminescence, 1 h. Potency, µM (series often up to 115 µM), without a hit: at the top dose activation, most hits filed as activators. actives 0.075% (n = 410,000). AID 743266, 2014; note: potency is the fitted concentration of half-maximal effect; nearly all actives have a fitted effect of over 55% in size
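HEK-293-derived GP2 cells expressing PTHR1 and a GloSensor cAMP reporter, 3,000/well, plated overnight, given luciferin plus IBMX (each 0.5 mM as added) for 1 h at 37 °C, then compound for 1 h at 37 °C. Luminescence was read after 15 min at room temperature.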
TRPML1 inh: qHTS for Inhibitors of the Human Mucolipin Transient Receptor Potential 1 (TRPML1); TRPML1-inducible cells, Ca2+ dye fluorescence, FDSS; active compounds read low; inhibition of EC80 agonist-evoked calcium signal; activity change, negative = inhibition, % (test concentration not listed); actives 0.02% (n = 390,000); in the data active = activity change below about -50%; inconclusive = between about -30% and that limit;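 note: stimulus is agonist 54-4 at its EC80 concentration; % is set by controls: 0 for no effect and ±100 for the full control effect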
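Calcium fluorescence in TRPML1-DL cells induced overnight with Tet: a 110 s read after compound pin addition, then a 110 s antagonist read after challenge with 54-4 at 4 uM final (EC80).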
TRHR ag: qHTS for Small Molecule Agonists and Allosteric Enhancers of Human TRH Receptor: Primary Screen for Agonists; activation, % at 2 µM; AID 493084, 2011; actives 0.18% (n = 360,000); TRHR cells, calcium flux fluo-8, FDSS agonist mode; in the data active = activation above about 30%; note: 0% is about no effect
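Steps: seed TRHR cells overnight; add fluo-8 no-wash Ca dye, RT 30 min–1.5 h; record 10 s baseline; pin-transfer compounds; monitor fluorescence 1 cycle/s for the agonist window. Calcium increases flag candidate agonists.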
Active calls of the source: *; i = inactive; ? = inconclusive; nt = not tested or not shown; [ ] = dose if it differs, or a comment. Unless noted, calls come from the whole dose curve; as a rule, active = well fitted curve in the direction sought with a large enough effect; inconclusive = small, poorly fitted or top-dose-only effect, or another doubt; inactive = no such curve, though single readings can be large; an effect the other way counts as inactive or inconclusive.

SMILES	GLP1R cytotox	TRPML1 agonist	TRHR enhancer	PTHR1 agonist	TRPML1 inh	TRHR ag
Cc1ccccc1N(C(=O)c1csnn1)C(C(=O)NC1CCCCC1)c1ccncc1 (centres undefined)	10%	-1	32*	i	6	-1
COC(=O)c1ccc(CSc2nc3ccc(S(=O)(=O)N4CCOCC4)cc3[nH]2)cc1	-6%	-1	3	-11%	12	1
O=C(CN1C(=O)c2cccc3cccc1c23)Nc1ccc2c(c1)OCO2	-4%	0	31*	-25%[57.5 µM]	-4	-2
CC(C)(C)C(=O)Cn1nc(Cl)nc1Cl	-4%	-1	32*	i	17	1
O=S(=O)([O-])CCC[n+]1c(/C=C\Nc2ccccc2)oc2ccc(-c3ccccc3)cc21	nt	nt	27	nt	nt	118*
CN1/C(=C\C=C(/C#N)C(=O)Nc2ccccc2F)C(C)(C)c2ccccc21	113%	?	19	i	-1	114*
CNCc1ccccc1Sc1cc(O)ccc1O	?	0	3	4%	2	0
O=C(CN1C(=O)COc2ccc(S(=O)(=O)N3CCOCC3)cc21)N1CCN(c2ccccc2F)CC1	1%	2	33*	-12%	-15	0
COc1ccc(S(=O)(=O)N2CCN(Cc3ccccc3)CC2)cc1OC	16%	-1	35*	-39%	18	0
COc1cc2nc(N3CCCN(C)CC3)nc(N(C)C)c2cc1OC	nt	0	nt	nt	nt	nt
CCN(CC(=O)NC(=O)NCc1ccco1)Cc1ccccc1	-3%	2	-3	i	2	0
COc1ccc(NC(=O)COc2ccccc2C(=O)Nc2ccccc2)cc1	nt	-1	nt	nt	nt	nt
COc1ccc(Br)cc1S(=O)(=O)N1CCN(S(=O)(=O)c2ccc3c(c2)OCCO3)CC1	nt	nt	0	nt	nt	0
CC1CCN(C(=O)Cn2cnc3c(cnn3C(C)(C)C)c2=O)CC1	6%[0.307 µM]	-1	30*	i	5	0
CCNc1nc(C#N)nc(N2CCOCC2)n1	nt	-1	nt	nt	nt	nt
COc1ccc(NC(=O)c2ccc3ncsc3c2)cc1	-13%	1	35*	i	-14	-1
CCCCOc1ccc(Br)cc1/C(C)=N/NC1=NCCN1	4.5µM*	-1	-15	-16%[57.5 µM]	22	0
Cc1cc(Cn2cnc3c(cnn3C(C)(C)C)c2=O)ccc1F	nt	1	nt	nt	-22	nt
COc1ccccc1NC(=O)C(=O)NCC(c1ccco1)N1CCc2ccccc21 (centres undefined)	9%	2	33*	i	-5	0
CC(C)CN(CC(C)C)C(=S)NC1CCCCC1	10µM*	0	-2	i	-4	0
COc1ccc(Cl)c(Cn2cnc3c(cnn3C(C)(C)C)c2=O)c1	nt	2	nt	nt	-17	nt
Cc1cccc(C(=O)Nc2nnc(SCC(=O)NC3CC3)s2)c1	7%	0	0	i	-52*	0
Cc1ccc(C(=O)NNC(=O)c2ccc(NS(=O)(=O)c3cccs3)cc2)o1	-12%	0	32*	-22%	-3	0
Cc1ccc(OCCN2CCCC2)cc1	28%	0	33*	-13%	-5	0
O=C(Nc1ccccc1F)c1cnn2c1NC(=C1CC1)C=C2C(F)F	nt	-1	nt	nt	nt	nt
SMILES	GLP1R cytotox	TRPML1 agonist	TRHR enhancer	PTHR1 agonist	TRPML1 inh	TRHR ag
COc1ccc(C2=Nn3c(nnc3-c3ccccc3OC)SC2)cc1	nt	nt	-1	nt	nt	-1
c1ccc2[nH]c(SCc3cn4cccnc4n3)nc2c1	15%	0	34*	i	-22	0
O=C1c2ccccc2-c2onc3ccc(Oc4ccccc4)c1c23	?	6	32*	i	-3	2
Cc1ccc(C(=O)NC(=S)NNC(=O)c2ccccc2)cc1	-3%	69*	-3	-19%	-14	31*
CC1CC=CC2C1C(=O)N(Cc1ccccc1)C2c1ccoc1 (centres undefined)	nt	3	nt	nt	1	nt
Cc1ccc2c(/C=C/c3ccc(N(C)C)cc3)ccnc2c1C	nt	19	nt	nt	nt	nt
CCN(CCC#N)c1ccc(/C=C/c2ccnc3ccccc23)cc1	nt	17	nt	nt	nt	nt
CCn1c2c(c(C)cc1=O)C(=O)CC(C)(C)C2	-15%	0	34*	i	19	0
O=C1[C@H]2[C@@H](C(=O)N1c1cccc3ccccc13)C1(C(=O)c3ccccc3C1=O)N1CCC[C@@H]21	11%	1	34*	i	15	-1
CCOC(=O)C(C(=O)OCC)c1cc(Br)c2noc3c2c1C(=O)c1ccccc1-3	?	4	13	-64%[57.5 µM]	-7	1
CCCOc1ccc(NC(=O)c2c(-c3ccccc3)noc2C)cc1	?	2	11	-5%	-8	0
COc1cc2ccccc2cc1C(=O)OCC(=O)Nc1ccc(Br)cc1	nt	0	nt	nt	nt	nt
CC(=O)c1sc(NC(=O)CCS(=O)(=O)c2ccc(C)cc2)nc1C	10µM*	1	0	-3%	6	0
CCOCCCNC(=O)C1CCCN(Cc2nc(-c3ccc(CC)cc3)oc2C)C1 (centres undefined)	-8%	0	32*	-17%	-12	-1
Cc1cc2c(s1)c1cnn(Cc3c(F)c(F)c(C(F)(F)F)c(F)c3F)c(=O)c1n2C	nt	nt	1	nt	nt	0
Cc1ccc(NC(=O)c2ccc(-n3nncc3-c3ccccc3)cc2)cc1	nt	0	nt	nt	nt	nt
Cc1cccc(C(=O)N/N=C/c2coc3ccccc3c2=O)c1	15%	1	-5	i	-13	1
COc1ccc(C(=O)O/N=C(\N)Cc2ccc(Cl)c(Cl)c2)cc1OC	5.6µM*	0	-9	?	-3	0
Cn1nnnc1Sc1ncnc2scc(-c3ccc(C(=O)OC(C)(C)C)cc3)c12	nt	nt	4	nt	nt	0
Cc1noc(C)c1C(=O)OCC(=O)Nc1ccc(N2CCOCC2)cc1	-1%	0	nt	18µM*	15	nt
CC1CC(C)(C)NC(=S)N1CCCC(=O)Nc1ccc(Br)cc1 (centres undefined)	11µM*	0	-7	-6%	-14	0

Screening data: PubChem BioAssay, National Center for Advancing Translational Sciences (NCATS)
